# Key:
# Assay in all cases: PBM binding z-score (relative to random genomic background probes); higher = stronger binding; sequences stand for … in GC…GCGATTGACAGCGTAGAATGAAGG
# [1] = tested on: FXR:RXRa (NR concentration 270 nM, RXRa partner concentration 90 nM)
# In short: (§1)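 Scanned fluorescence from custom Agilent 4×180K protein-binding microarrays was regression-normalized. Binding z-scores use random background probes as reference. Ligand-free nuclear receptor dimers were incubated on the arrays for 1 h and detected with antibodies against each partner (one per run).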
# [2] = tested on: LXRa:RXRa (NR concentration 270 nM, RXRa partner concentration 90 nM)
# In short: as §1
# [3] = tested on: LXRa homodimer (NR concentration 270 nM)
# In short: as §1
# [4] = tested on: LXRb:RXRa (NR concentration 270 nM, RXRa partner concentration 90 nM)
# In short: as §1
# [5] = tested on: LXRb homodimer (NR concentration 270 nM)
# In short: as §1
# [6] = tested on: PPARa:RXRa (NR concentration 270 nM, RXRa partner concentration 90 nM)
# In short: as §1
# [7] = tested on: PPARg:RXRa (NR concentration 180 nM, RXRa partner concentration 90 nM)
# In short: as §1
# [8] = tested on: PPARg:RXRa 270nM:90nM, anti-RXR (NR concentration 270 nM, RXRa partner concentration 90 nM)
# In short: as §1
# [9] = tested on: PPARg:RXRa 30nM:10nM, anti-RXR (NR concentration 30 nM, RXRa partner concentration 10 nM)
# In short: as §1
# [10] = tested on: PPARg:RXRa 90nM:30nM, anti-RXR (NR concentration 90 nM, RXRa partner concentration 30 nM)
# In short: as §1
# [11] = tested on: PPARg:RXRa DBDmut IVT, anti-RXR (DBD mutation: RXRa K156A/R161A, NR concentration 270 nM, RXRa partner concentration 90 nM)
# In short: as §1
# [12] = tested on: PPARg:RXRa IVT, anti-PPARg (NR concentration 270 nM, RXRa partner concentration 90 nM)
# In short: as §1
# [13] = tested on: PPARg DBDmut:RXRa IVT, anti-PPARg (DBD mutation: PPARg1 K132A/R137A, NR concentration 270 nM, RXRa partner concentration 90 nM)
# In short: as §1
# [14] = tested on: PPARg DBDmut IVT, anti-PPARg (DBD mutation: PPARg1 K132A/R137A, NR concentration 270 nM)
# In short: as §1
# [15] = tested on: PPARg homodimer (NR concentration 180 nM)
# In short: as §1
# [16] = tested on: PXR:RXRa (NR concentration 270 nM, RXRa partner concentration 90 nM)
# In short: as §1
# [17] = tested on: PXR homodimer (NR concentration 270 nM)
# In short: as §1
# [18] = tested on: RARa:RXR (NR concentration 270 nM, RXRa partner concentration 90 nM)
# In short: as §1
# [19] = tested on: RARa homodimer (NR concentration 270 nM)
# In short: as §1
# [20] = tested on: RARb:RXRa (NR concentration 270 nM, RXRa partner concentration 90 nM)
# In short: as §1
Sequence,PBM binding z-score [1],PBM binding z-score [2],PBM binding z-score [3],PBM binding z-score [4],PBM binding z-score [5],PBM binding z-score [6],PBM binding z-score [7],PBM binding z-score [8],PBM binding z-score [9],PBM binding z-score [10],PBM binding z-score [11],PBM binding z-score [12],PBM binding z-score [13],PBM binding z-score [14],PBM binding z-score [15],PBM binding z-score [16],PBM binding z-score [17],PBM binding z-score [18],PBM binding z-score [19],PBM binding z-score [20]
CCTGCTAGGACATGGTCAGCTAATCTACAGTATG,-0.435,-0.686,-0.63,-0.793,-0.639,-1.84,0.246,-0.764,-0.445,-0.928,0.152,-0.597,-0.458,-0.543,-0.902,-0.794,-0.746,-0.925,-0.734,0.0895
CGAACTAGGTCATCCAGGACAGGGAATACATTGA,4.45,2.35,0.51,1.85,0.035,4.75,7.8,6.18,3.9,5.82,7.79,8.34,3.98,2.59,1.77,1.6,0.593,2.36,0.244,3.78
TGAATGAGGTTATAAGATCCGGGAACGTTGCAAA,1.15,1.21,-0.3,0.909,-0.0595,2.45,1.01,1.33,0.723,1.15,1.11,1.48,1.46,0.366,0.364,0.692,-0.0533,1.28,-0.21,1.14
TATCCTAGGTCATGCGGGCCAGTATAGTGTCGGC,4.73,5.7,4.76,2.7,2.07,4.14,3.92,3.74,1.55,2.88,3.98,4.97,1.6,1.66,1.75,2.04,0.212,2.76,-0.133,3.9
CGATCTAGGTCATTGACAGGACAGTGAATAGTAA,4.68,2.86,0.511,2.07,0.134,4.52,6.86,6.06,3.13,5.68,7.84,7.9,1.48,1.96,1.92,1.64,0.255,2.35,0.361,3.61
CCTCCTGGGCCAAGGTCATTGATCAGTCAAAGCA,2.96,2.89,1.06,2.86,-0.68,3.57,1.39,2.83,0.457,1.75,-0.293,1.48,-1.33,-1.61,1.55,3.38,0.83,3.49,-0.129,3.47
CCGAGTAGGTTATGCGGCATTCAGGCAACGGTGA,-0.091,0.00702,-0.177,-0.0522,-0.569,0.802,0.774,1.06,-0.439,0.685,2.82,2.03,-1.08,-0.567,0.671,-0.0535,0.0083,0.343,0.296,0.464
CAGCCTAGGTCAGGGCCAGTATAGGAGGAACGTT,1.63,0.984,0.0185,0.506,-0.929,2.13,0.978,1.03,0.126,0.524,0.848,1.84,-0.882,-1.52,1.03,0.272,-0.731,1.2,-0.0375,3.6
TCTTGTAGATCAACAGGAGGATAAGAAAGATCGA,0.307,0.0206,-0.000187,0.226,-0.349,0.337,0.379,0.997,2.56,1.61,1.64,0.232,0.62,0.57,0.00545,0.187,0.0396,0.295,-0.0742,-0.284
ATACCAAGGTGATCGTGAGGTCGTTGACACTAAC,2.81,1.92,0.798,1.38,-0.392,1.59,0.583,0.586,0.0332,0.0166,0.337,1.12,-0.329,0.642,1.07,3.23,1.34,2.52,0.306,1.4
TCATATAGGTAATACAGGTGATAGTCGGCATCTA,0.719,1,0.507,0.789,0.315,1.36,1.6,2.3,3.98,3.1,4.04,3.01,1.19,2.05,1.08,0.592,0.285,0.723,1.73,0.484
TCATATAGGTAAACAAGTGAAAGTCCGTAAGTTA,1.87,1.33,0.256,1.17,0.297,1.58,1.4,2.55,4.08,2.98,3.94,2.87,1.04,0.969,0.811,0.871,0.525,0.876,1.3,0.893
TCTTGTAGATCAATAAAGGTTAAGAAAGTGCGCT,1.03,4.33,0.774,2.36,0.274,2.32,0.49,2.26,2.99,2.82,2.1,1.29,0.661,1.24,1.33,3.04,0.584,2.3,1.6,1.53
TCTATTCGTTGAAGGGCAACCGACGAGTCCGTTT,0.909,1.05,0.235,1.05,0.752,1.25,0.0836,2.42,3.64,3.2,2,0.764,0.959,0.28,0.703,0.999,0.546,0.933,0.583,1.56
ATCGAAAGGTCGACGTGGTGAGTATACACCGTTT,4.21,3.3,0.0877,2.49,0.332,4.08,2.08,2.66,1.01,1.77,0.406,1.46,0.651,0.527,1.02,2.18,0.102,3.07,0.487,3.66
ATCGAACGGTCGTGAGGTGAGTATACAGAAAGGC,0.0725,-0.0756,-0.243,-0.299,-0.457,0.134,0.66,-0.0797,-0.119,-0.0767,-0.977,0.391,0.438,0.339,0.0797,0.0108,-0.33,0.461,0.0209,1.08
GCTAGTTGGTCAATAAAAGGTCACACACCGGTCG,3.63,5.13,6.33,4.53,0.973,4.39,2.18,3.93,1.16,2.9,1.64,3.07,0.532,0.266,4.72,5.3,1.4,5.89,3.47,4.33
CAAACTAGGTGAAGGTCAAAGTCGGTTTGTGCCA,4.11,4.11,2.31,3.48,0.412,5.38,7.65,6.92,5.05,6.44,8.04,8.04,2.16,0.309,2.76,3.95,0.968,4.27,0.0969,3.87
ACTAGTTGGTCAGCTGAGTTCACACACAATTCGG,1.06,1.59,1.72,1.59,0.275,1.65,0.747,0.792,0.098,0.251,1.2,1.32,0.662,0.707,0.775,5.66,6.87,2.32,0.2,2
AATACAGGGTCACTAGGCCAGAGCAGGTACGAAT,5.98,5.08,0.784,3.77,0.86,5.66,7.53,6.45,3.36,5.53,4.31,5.63,2.36,1.22,2.4,3.16,-0.000752,4.15,0.899,4.16
AGAATGCGGTTAAGATCAGGGAAACAGAATACAT,-0.249,-0.195,-0.0658,-0.185,-0.913,-0.181,0.331,0.0448,0.301,0.258,-0.441,-0.00811,0.624,0.11,0.393,-0.295,-0.312,-0.225,0.513,-0.152
TGACCAAGGTGAAGGTCGTTGATCCCTCTGTAGA,2.13,1.77,-0.327,1.57,-1.14,2.49,2.18,3.17,0.953,2.49,1.27,2.71,-0.305,-0.387,0.818,1.26,-0.313,1.8,-0.922,2.11
CCTACTGGGCCATAGGTCATTGATTCCAATGCTC,1.76,2.08,1.23,2.39,-0.227,5.16,9.89,8.77,8.56,10.3,3.69,5.78,-0.202,0.625,2,2.1,0.286,2.7,-0.287,2.34
TCTGGTAGGTCAACGATGGTCAGCTAATCTGCTA,4.45,3.6,0.986,2.55,0.479,4.35,4.4,4.54,3.78,4.32,5.2,5.77,1.81,0.722,2.39,2.25,0.21,2.78,0.843,4.16
CCGAGTAGGTTATGGGGCAATCAGGCAACGGTGA,0.219,0.461,0.13,0.86,-0.142,2.37,3.61,4.62,2.23,4.39,3.71,3.81,-0.0155,-0.785,0.948,0.118,-0.0981,0.631,0.26,1.11
CGTCCAAGGTCATAGGACGTCAGTGAAGACAGAT,7.14,5.2,0.696,3.88,0.284,5.43,4.73,5.14,1.6,3.51,2.61,3.41,0.547,0.692,1.99,4.09,1.1,4.61,1.29,4.77
GCAGACAGGTGAATCGCAGGTAACTCAGGGTGGC,-0.281,-0.0182,-0.726,-0.203,-1.12,0.748,0.386,-0.0895,-0.47,-0.296,0.726,0.657,-0.695,-0.904,-0.727,-0.313,-0.959,0.0382,-0.689,0.443
ACTAGTTGGTCAGCTGAGGTCACACATAATTCGG,3.42,3.14,2.03,3.37,1.17,3.6,1.8,2.34,0.875,1.62,1.85,2.53,0.818,1.05,2.38,5.42,1.87,4.34,1.21,3.51
